The supplement of paper PMC9402605
± gives the standard deviation of the averaged measurements.

Test system: Caenorhabditis elegans N2
Test: egg-laying rate relative to DMSO control (M9 buffer background) (fraction of control); higher = more egg-laying
Conditions: 60 µM, 1 h
Experimental: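 About 20 young-adult wild-type C. elegans (N2) per well in 96-well plates were exposed to 60 uM compound for 1 h at room temperature, either in M9 buffer (to find stimulators) or in 12.3 mM serotonin + 7.7 mM nicotine (NS, to find inhibitors). Eggs per worm per hour were counted by automated imaging and normalised to the mean of proximal DMSO control wells. Values average the primary screen and two retests of the worm-active (wactive) Egl modulators.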

| Structure (SMILES) | egg-laying rate |
| --- | --- |
| Ic1cccc(-c2nnc(-c3ccccc3)o2)c1 [wact-51] | 2.92 ± 1.6 |
| CCC1CCC(N2CCN(c3ccc([N+](=O)[O-])cc3)CC2)CC1 (stereo not given) [wact-6] | 7.85 ± 2.4 |
| O=C(Nc1ccc(I)cc1)c1ccco1 [wact-27] | 3.06 ± 1.5 |
| CCCCOC(=O)Nc1ccc([N+](=O)[O-])cc1 [wact-419] | 2.9 ± 0.58 |
| O=[N+]([O-])c1ccc(N2CCN(CC3CCCCC3)CC2)cc1 [wact-45] | 4.22 ± 1.8 |
| O=[N+]([O-])c1ccc(N2CCc3ccccc3C2)nc1 [wact-421] | 1.83 ± 0.59 |
| O=C1CC(N2CCN(c3ccc([N+](=O)[O-])cc3)CC2)C(=O)N1c1ccccc1F (stereo not given) [wact-56] | 2.24 ± 0.45 |
| Brc1cccc(-c2cn3ccccc3n2)c1 [wact-435] | 0.576 ± 0.34 |
| O=[N+]([O-])c1ccc(CSc2ccc(Cl)cc2)cc1 [wact-3] | 2.13 ± 0.22 |
| c1csc(-c2cnc3ccccc3n2)c1 [wact-21] | 4.69 ± 1.8 |
| c1ccc(CSc2nnc(-c3ccccc3)o2)cc1 [wact-38] | 8.44 ± 0.94 |
| O=C(Nc1cccc(Cl)c1)N1CCN(c2ccc([N+](=O)[O-])cc2)CC1 [wact-31] | 2.02 ± 0.75 |
| CCOc1ccc(C(=O)c2cccs2)cc1 [wact-471] | 2.49 ± 2.2 |
| CCSc1nnc(-c2ccc(Cl)cc2Cl)o1 [wact-4] | 4.56 ± 1.9 |
| O=[N+]([O-])c1ccc(N2CCN(CC3CC=CCC3)CC2)cc1 (stereo not given) [wact-47] | 10.6 ± 6.3 |
| Cc1ccn2cc(-c3ccc(F)cc3)nc2c1 [wact-436] | 1.94 ± 0.73 |
| CCc1ccc(-c2cn3ccsc3n2)cc1 [wact-434] | 1.53 ± 0.93 |
| O=[N+]([O-])c1ccc(-n2ccc3ccccc32)cc1 [wact-213] | 2.13 ± 1.5 |
| Clc1ccc(-c2cn3ccsc3n2)cc1 [wact-1] | 1.94 ± 0.54 |
| Fc1ccc(-c2cn3ccsc3n2)cc1 [wact-433] | 3.02 ± 1.1 |
| Cc1ccccc1C(=O)NCCc1ccccc1 [wact-406] | 0.741 ± 0.36 |
| COc1ccc(C=Cc2ccccn2)cc1 [wact-622] | 1.19 ± 0.28 |
| Cc1ccc(-c2cnc(-c3ccncc3)o2)cc1 [wact-23] | 3.94 ± 1.5 |
| Cc1ccccc1C(=O)NCCSC1CCCCC1 [wact-494] | 1.03 ± 0.24 |
| O=[N+]([O-])c1ccc(N2CCN(CC3CC4C=CC3C4)CC2)cc1 (stereo not given) [wact-46] | 11 ± 6.7 |
